# Assay results taken from PubChem BioAssay.
# Activity calls are given as the source filed them. Unless noted, how the calls were made is not given here.
# Key:
# [1] = test system: Wnt5a (protein binding on small-molecule microarray); experiment: Wnt5a binders on small-molecule microarray, primary screen, biophysical, 635/667 nm fluorescence (AID 1142); conditions: 635 nm fluorescence, higher = more signal;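 further: fluorescence read at 667 nm with signal to noise per printed feature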
# [2] = cell viability in Huh7 cells, primary screen, cytotoxicity control for HCV replication inhibitor project, CellTiter-Glo luminescence, basal, 48 h (AID 1143); conditions: Huh7 HCV replicon, higher = more signal, called active from +8 up or from −8 down;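 further: Huh7 hepatoma cells carrying a hepatitis C replication reporter with no stimulus; test concentration not given here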
# [3] = P. aeruginosa biofilm formation inhibitors, primary screen, PAO1 strain, BacTiter-Glo luminescence, LB-PBS (AID 1144); conditions: 12 h, higher = more signal
# [4] = CREB reporter modulators without forskolin, primary screen, cell-based, PC12, CRE-LacZ reporter, unstimulated (AID 1145); conditions: no forskolin, luminescence, 4.5 h, higher = more signal, called active from +8 up or from −8 down
# [5] = CREB reporter modulators under forskolin, primary screen, cell-based, PC12, CRE-LacZ reporter, forskolin-stimulated (AID 1146); conditions: luminescence, 4.5 h, higher = more signal, called active from +8 up or from −8 down;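 further: PC12 cells with 6xCRE LacZ reporter stimulated by forskolin 10 µM; beta-galactosidase reporter signal reflecting CREB driven transcription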
# [6] = target: Streptavidin (Streptomyces avidinii) (UniProt P22629); experiment: streptavidin binders on small-molecule microarray, primary screen, artefact control for SMM compound annotation, biophysical, 635/667 nm fluorescence (AID 1147); conditions: streptavidin binding, higher = more signal;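 further: signal reflects streptavidin binding to arrayed compounds as a control protein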
# [7] = small-molecule binders of probe aInhba, primary screen, biochemical, small-molecule microarray, 635/667 nm fluorescence (AID 1148); conditions: higher = more signal;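 further: score merges 667nm spot fluorescence with signal-to-noise for antibody binding to printed compounds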
# Torsin-1A (Homo sapiens) [8] = target: Torsin-1A (Homo sapiens) (UniProt O14656); experiment: torsin A binders from cell lysate, primary screen, small-molecule microarray, wild-type, 635/667 nm (AID 1149); conditions: COS7 hTOR1A-WT lysate, 635 nm fluorescence, higher = more signal
# Torsin-1A (Homo sapiens) [9] = target: Torsin-1A (Homo sapiens) (UniProt O14656); experiment: small-molecule binders of mutant TOR1A in lysate, primary screen, cell lysate, small-molecule microarray, COS7 lysate, 635/667 nm fluorescence (AID 1150); conditions: COS7 hTOR1A mutant lysate, 635 nm fluorescence, higher = more signal;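 further: score pools 667 nm emission and signal to noise measuring lysate protein binding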
# [10] = test system: Sonic hedgehog protein (Shh); experiment: small-molecule binders of Shh protein, primary screen, biochemical, small-molecule microarray, 635/667 nm fluorescence (AID 1151); conditions: small-molecule microarray binding, 635 nm fluorescence; higher = more signal;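 further: Shh protein binding to compounds spotted on small-molecule microarray slides; score combines spot fluorescence intensity with signal-to-noise across triplicate slides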
# [11] = E. coli DRC41 culture turbidity changes, primary screen, E. coli filamentation inducer project, strain DRC41, OD650, 48 h (AID 1152);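 further: E. coli MC1000 strain DRC41 lacking acrAB efflux pump and sulA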; conditions: E. coli DRC41 (acrAB sulA), higher = more signal, called active from +8 up or from −8 down
# [12] = small-molecule binders of probe aLefty1, primary screen, biochemical, small-molecule microarray, 635/667 nm fluorescence (AID 1153); conditions: higher = more signal;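 further: score merges spot fluorescence with signal-to-noise ratio from the scanned slide images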
# [13] = PSAC antagonists in infected red cells, primary screen, cell-based, P. falciparum Indochina, OD700, 1 h (AID 1154); conditions: P. falciparum Indochina infected RBC osmotic lysis, higher = more signal, called active from +8 up or from −8 down
# [14] = PSAC antagonists in infected red cells, primary screen, cell-based, P. falciparum Indochina, OD700, 2 h (AID 1155);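 further: lysis reports solute entry through the parasite surface anion channel PSAC; channel blockers reduce lysis of infected cells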; conditions: P. falciparum Indochina infected erythrocytes, osmotic lysis OD700; higher = more signal, called active from +8 up or from −8 down
# [15] = osmotic lysis modulators in infected erythrocytes, primary screen, PSAC antagonist project, cell-based, P. falciparum Indochina, OD700, 3 h (AID 1156); conditions: higher = more signal, called active from +8 up or from −8 down
# [16] = PSAC antagonists in infected red cells, primary screen, cell-based, P. falciparum Indochina, OD700, 18 h (AID 1157); conditions: P. falciparum Indochina infected erythrocytes, osmotic lysis OD700, 18 h; higher = more signal, called active from +8 up or from −8 down
# [17] = modulators of S6 phosphorylation in cells, primary screen, cell-based, A549, cytoblot, luminescence, serum-stimulated (AID 1158); conditions: A549 phospho-S6 cytoblot, 5 h, higher = more signal;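 further: serum-stimulated A549 lung adenocarcinoma cells; signal is phosphorylated S6 detected by cytoblot immunostaining with HRP secondary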
# [18] = target: NADPH oxidase 2 (Homo sapiens) (UniProt P04839); experiment: NOX2-dependent H2O2 signal modulators, primary screen, NOX inhibitor project, cell-based, HEK293-NOX2, PMA-stimulated, Amplex Red fluorescence (AID 1159); conditions: 45 min, higher = more signal, called active from +8 up or from −8 down; further: test concentration not given here
# [19] = target: NADPH oxidase 4 (Homo sapiens) (UniProt Q9NPH5); experiment: NOX4-dependent H2O2 signal modulators, primary screen, NOX inhibitor project, cell-based, HEK293-NOX4, tetracycline-induced, Amplex Red fluorescence (AID 1160); conditions: 45 min, higher = more signal, called active from +8 up or from −8 down
# [20] = target: NADPH oxidase 5 (Homo sapiens) (UniProt Q96PH1); experiment: NOX5-dependent H2O2 signal modulators, primary screen, NOX inhibitor project, cell-based, HEK293-NOX5, Amplex Red fluorescence (AID 1161); conditions: HEK293-NOX5, ionomycin, 45 min, higher = more signal
# Chain of NADPH oxidase 5 (Homo sapiens) (Q96PH1 whole entry, looked up): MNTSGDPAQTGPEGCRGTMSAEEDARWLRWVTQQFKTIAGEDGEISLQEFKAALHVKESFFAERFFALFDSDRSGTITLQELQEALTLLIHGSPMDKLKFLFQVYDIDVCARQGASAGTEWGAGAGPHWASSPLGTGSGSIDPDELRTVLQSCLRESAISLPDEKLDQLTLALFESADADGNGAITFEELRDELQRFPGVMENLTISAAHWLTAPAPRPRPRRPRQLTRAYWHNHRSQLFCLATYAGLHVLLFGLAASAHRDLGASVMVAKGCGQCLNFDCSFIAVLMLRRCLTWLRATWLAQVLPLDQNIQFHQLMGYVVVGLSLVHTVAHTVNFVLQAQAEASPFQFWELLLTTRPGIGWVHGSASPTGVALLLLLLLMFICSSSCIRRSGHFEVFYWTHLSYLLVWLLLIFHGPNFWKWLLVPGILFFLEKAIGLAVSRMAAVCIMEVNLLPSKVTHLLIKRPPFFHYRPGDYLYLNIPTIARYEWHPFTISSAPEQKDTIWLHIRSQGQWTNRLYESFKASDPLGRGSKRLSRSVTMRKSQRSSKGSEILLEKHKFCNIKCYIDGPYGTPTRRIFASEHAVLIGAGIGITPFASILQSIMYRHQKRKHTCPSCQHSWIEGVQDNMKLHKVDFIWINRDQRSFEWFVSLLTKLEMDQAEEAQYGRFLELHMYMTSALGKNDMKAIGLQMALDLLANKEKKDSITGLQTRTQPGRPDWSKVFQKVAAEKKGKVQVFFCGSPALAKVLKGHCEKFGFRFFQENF
# Chain of NADPH oxidase 4 (Homo sapiens) (Q9NPH5 whole entry, looked up): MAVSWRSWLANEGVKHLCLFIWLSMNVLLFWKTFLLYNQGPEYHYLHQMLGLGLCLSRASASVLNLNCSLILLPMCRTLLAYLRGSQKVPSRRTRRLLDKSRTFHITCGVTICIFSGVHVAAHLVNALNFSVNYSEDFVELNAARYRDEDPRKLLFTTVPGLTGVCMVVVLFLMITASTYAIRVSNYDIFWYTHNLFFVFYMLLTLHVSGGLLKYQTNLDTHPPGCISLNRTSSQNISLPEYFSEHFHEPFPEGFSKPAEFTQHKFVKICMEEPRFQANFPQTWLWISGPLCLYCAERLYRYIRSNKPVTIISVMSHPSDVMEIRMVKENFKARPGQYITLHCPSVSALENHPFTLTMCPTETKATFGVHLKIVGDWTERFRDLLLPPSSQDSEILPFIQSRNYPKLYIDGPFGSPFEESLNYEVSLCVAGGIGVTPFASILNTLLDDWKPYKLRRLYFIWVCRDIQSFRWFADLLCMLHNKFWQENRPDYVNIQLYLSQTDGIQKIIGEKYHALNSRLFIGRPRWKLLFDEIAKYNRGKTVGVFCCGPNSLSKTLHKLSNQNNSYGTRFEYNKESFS
# Chain of Torsin-1A (Homo sapiens) (O14656 whole entry, looked up): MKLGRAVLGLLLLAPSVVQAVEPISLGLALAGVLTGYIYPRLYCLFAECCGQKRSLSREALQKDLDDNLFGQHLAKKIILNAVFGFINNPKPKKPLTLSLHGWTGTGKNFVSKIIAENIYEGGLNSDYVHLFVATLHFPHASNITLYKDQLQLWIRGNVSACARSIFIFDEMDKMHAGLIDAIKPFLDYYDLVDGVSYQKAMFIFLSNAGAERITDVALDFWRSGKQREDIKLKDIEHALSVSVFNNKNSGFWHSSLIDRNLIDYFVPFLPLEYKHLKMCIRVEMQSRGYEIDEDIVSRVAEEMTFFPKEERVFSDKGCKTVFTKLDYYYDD
# Chain of NADPH oxidase 2 (Homo sapiens) (P04839 whole entry, looked up): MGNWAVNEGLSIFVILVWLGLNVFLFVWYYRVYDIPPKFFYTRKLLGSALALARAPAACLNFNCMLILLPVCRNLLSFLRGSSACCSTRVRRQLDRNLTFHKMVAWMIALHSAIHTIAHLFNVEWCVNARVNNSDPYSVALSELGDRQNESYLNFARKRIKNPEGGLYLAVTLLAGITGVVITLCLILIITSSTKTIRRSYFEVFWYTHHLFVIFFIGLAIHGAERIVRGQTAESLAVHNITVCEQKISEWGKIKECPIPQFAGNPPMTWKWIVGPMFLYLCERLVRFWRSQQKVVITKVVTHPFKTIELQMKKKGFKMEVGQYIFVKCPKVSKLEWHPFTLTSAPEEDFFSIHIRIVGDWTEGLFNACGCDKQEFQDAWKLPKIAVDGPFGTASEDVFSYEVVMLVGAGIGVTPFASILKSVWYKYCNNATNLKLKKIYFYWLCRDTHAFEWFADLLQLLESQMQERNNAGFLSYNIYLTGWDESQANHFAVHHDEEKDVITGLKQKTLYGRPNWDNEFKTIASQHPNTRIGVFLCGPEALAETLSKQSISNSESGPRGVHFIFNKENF
# Chain of Streptavidin (Streptomyces avidinii) (P22629 whole entry, looked up): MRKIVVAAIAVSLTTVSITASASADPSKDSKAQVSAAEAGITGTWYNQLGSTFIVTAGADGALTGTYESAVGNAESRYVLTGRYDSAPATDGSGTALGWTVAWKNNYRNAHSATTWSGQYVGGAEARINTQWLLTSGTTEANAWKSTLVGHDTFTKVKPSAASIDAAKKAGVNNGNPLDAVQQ
Structure (SMILES),composite z-score [1],z-score [2],z-score [3],z-score [4],z-score [5],composite z-score [6],composite z-score [7],composite z-score (Torsin-1A (Homo sapiens) [8]),composite z-score (Torsin-1A (Homo sapiens) [9]),composite z-score [10],z-score [11],composite z-score [12],z-score [13],z-score [14],z-score [15],z-score [16],z-score [17],z-score [18],z-score [19],z-score [20]
COc1ccc([Si](C)(C)[C@H]2[C@H](CC(=O)N3Cc4ccccc4C[C@H]3CO)O[C@@]3(C(=O)N(C)c4ccccc43)[C@@H]2C)cc1,0.26,-7.33 (inactive),0.458 (inactive),5.61 (inactive),-1.92 (inactive),0.783,0.0342,1.28,1.91,2.07,-0.614 (inactive),0.384,13.2 (active),1.16 (inactive),2.37 (inactive),-0.925 (inactive),0.867,-3.27 (inactive),-1.45 (inactive),-1.91
C=CCN1Cc2ccccc2[C@H]2OC(c3ccc(OCCCO)cc3)=N[C@@]2(CCS(=O)(=O)c2ccccc2)C1=O,1.07,-2.3 (inactive),0.477 (inactive),1.44 (inactive),-1.27 (inactive),0.22,0.275,0.695,1.26,1.28,-0.028 (inactive),0.607,30.4 (active),27.2 (active),1.47 (inactive),6 (inactive),-0.272,-0.697 (inactive),1.93 (inactive),0.119
CC(C)C[C@H]1NC(=O)C([C@@H](C)OCc2ccccc2)NC(=O)[C@@]23C(=O)N[C@@H](Cc4ccccc4)C2[C@H](C)[C@@]2(C)O[C@H]2C3/C=C/C/C=C\CNC1=O (stereo not given in full),0.0872,-1.63 (inactive),0.727 (inactive),0.839 (inactive),-0.566 (inactive),0.0874,0.242,-0.125,0.519,1.62,-0.629 (inactive),0.0361,1.44 (inactive),-0.387 (inactive),-0.0195 (inactive),0.0591 (inactive),0.298,0.569 (inactive),0.742 (inactive),-2.51
O=C1[C@H]2C=C(I)[C@H](C[C@@H]2c2ccccc2)[C@@]12CO2,-0.303,-0.496 (inactive),0.686 (inactive),0.849 (inactive),1.31 (inactive),-0.144,-0.0762,-0.114,-0.153,0.147,-1.76 (inactive),-0.15,0.613 (inactive),0.0069 (inactive),0.402 (inactive),-0.0396 (inactive),-0.164,-0.66 (inactive),0.265 (inactive),-0.666
O=C(NCC(O)CO)[C@@]1(CCS(=O)(=O)c2ccccc2)N=C(c2ccc(OCCCO)cc2)O[C@H]1c1ccccc1 (stereo not given in full),0.274,-3.75 (inactive),-0.513 (inactive),0.675 (inactive),-1.04 (inactive),1.4,0.212,0.449,1.23,-1.04,-0.295 (inactive),0.419,25.6 (active),19.1 (active),2.38 (inactive),1.39 (inactive),1.07,-0.356 (inactive),1.47 (inactive),1.33
O=C1NC(=O)C2C1C=CC(C(O)c1ccc(B(O)O)cc1)N2Nc1ccc(Cl)cc1Cl (stereo not given),-0.0744,-0.245 (inactive),-0.661 (inactive),-0.515 (inactive),0.763 (inactive),1.09,0.0074,-1.22,-0.147,-0.589,-2.48 (inactive),0.199,1.8 (inactive),0.917 (inactive),-0.577 (inactive),0.654 (inactive),-1.07,-2.66 (inactive),-5.04 (inactive),-6.42
CC(C)N1C(=O)c2ccccc2[C@](C)(C(=O)NCC(F)(F)F)[C@@H]1c1ccc(CO)cc1,-0.218,-0.167 (inactive),0.633 (inactive),0.414 (inactive),-0.0278 (inactive),-0.913,0.0516,-0.978,0.33,-0.982,0.481 (inactive),0.402,0.834 (inactive),-0.0162 (inactive),-0.377 (inactive),-0.16 (inactive),0.0308,0.91 (inactive),0.89 (inactive),0.783
O=C1C2C=CC(C(O)C3CCCCC3)N(n3cnnc3)C2C(=O)N1Cc1ccccc1 (stereo not given),0.364,-4.7 (inactive),-1.2 (inactive),-0.135 (inactive),-0.233 (inactive),0.203,0.229,0.187,0.64,1.65,0.253 (inactive),0.375,2.45 (inactive),-0.471 (inactive),0.312 (inactive),-1.6 (inactive),1.75,-4 (inactive),-0.921 (inactive),-5.07
COCCCNC(=O)[C@@]1(CCS(=O)(=O)c2ccccc2)COC(c2ccc(OCCCO)cc2)=N1,0.612,-0.0036 (inactive),0.86 (inactive),0.918 (inactive),-0.387 (inactive),2.53,0.271,1.29,1.49,-0.334,1.08 (inactive),0.87,29.2 (active),24.6 (active),0.764 (inactive),4.31 (inactive),-0.131,-0.556 (inactive),0.25 (inactive),0.0637
